Test system: Lefty1
Test: Lefty1 protein binding to printed compounds – biochemical, small-molecule microarray, 635/667 nm fluorescence, primary screen (AID 1139)
Conditions: fluorescence 635/667, higher = more signal

Going from `COc1ccc(CCNC(=O)[C@@]2(Sc3ccc(C)cc3)CC(=O)N(C(C)C)[C@@H]2c2ccc(CO)cc2I)cc1` to `CC(C)NC(=O)[C@@H]1c2ccccc2C(=O)N(C2Cc3ccccc3C2)[C@H]1c1ccc(CO)cc1`, the composite z-score rises from -0.979 to -0.0727.

First: COC(=O)[C@@]1(Cc2ccc(F)cc2)[C@H]2c3cc(C(=O)N4CCCC4)n(Cc4ccc(S(C)(=O)=O)cc4)c3C[C@H]2CN1C(=O)c1ccccc1
Second: [N-]=[N+]=NCc1ccccc1C[C@]1(C(=O)N2CCCCC2)N=C(c2ccc(OCCCO)cc2)O[C@H]1c1ccccc1N=[N+]=[N-]
The composite z-score of the first is higher: -0.0071 for the first, -0.0342 for the second.

First: O=C1c2ccccc2[C@](Cc2ccccc2I)(C(=O)NCCN2CCOCC2)[C@H](c2ccc(CO)cc2)N1C1CCCCC1
Second: COC(=O)[C@@]1(CCS(=O)(=O)c2ccccc2)N=C(c2ccc(OCCCO)cc2)O[C@H]1c1ccccc1CN=[N+]=[N-]
The composite z-score of the first is higher: 1.36 for the first, 0.279 for the second.

First: COCCOC(=O)N1C(=O)[C@@]2(c3cc(C#CCNC(N)=O)ccc31)[C@H](C(=O)Nc1nc3ccccc3s1)[C@H]1C(=O)O[C@H](c3ccccc3)[C@H](c3ccccc3)N1[C@@H]2c1ccc(OCCO)cc1
Second: CCOC(=O)C[C@H]1[C@H](OC(=O)c2ccc(C(=O)c3ccccc3)cc2)[C@@H](NC(=O)CC(C)C)c2cc(OCCCO)ccc2N1C(=O)c1ccc2ccccc2n1
The composite z-score of the first is lower: 0.9 for the first, 1.36 for the second.

`CC(C)=CCCC(C)=CC(O)C1C=CC2C(=O)N(C)C(=O)C2N1Nc1ccccc1` (centres undefined) gave a composite z-score of 1.08.

Test system: wheat germ agglutinin (Triticum aestivum), Alexa647-labelled
Test: Alexa647-WGA lectin binding to printed small molecules – biochemical, small-molecule microarray, 635/667 nm fluorescence, artefact control for SMM control-protein annotation, profiling panel (AID 1140);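 also: score merges 667 nm feature emission with signal to noise over triplicate slides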
Conditions: WGA-A647 binding, 635 nm fluorescence, higher = more signal

Going from `C=C(COC)/C(=C/C[C@H](OC(C)=O)c1ccc(CO)o1)c1cc(C(=O)OC)ccc1OC` to `COc1ccc(CCNC(=O)[C@@]2(Sc3ccc(C)cc3)CC(=O)N(C(C)C)[C@@H]2c2ccc(CO)cc2I)cc1`, the composite z-score falls from -0.199 to -0.258.

First: O=C(NCCN1CCOCC1)C1N=C(c2ccc(OCCCO)cc2)N(c2ccccc2)O1 (centres undefined)
Second: O=C(N1CCCCC1)[C@]1(Cc2ccccc2)N=C(c2ccc(OCCCO)cc2)O[C@@H]1c1ccccc1
The composite z-score of the first is lower: 0.61 for the first, 0.99 for the second.

Compared with `COCCOC(=O)N1C(=O)[C@@]2(c3cc(C#CCCO)ccc31)[C@H](C(=O)N1CCCCCCC1)[C@H]1C(=O)O[C@H](c3ccccc3)[C@H](c3ccccc3)N1[C@@H]2c1ccc(OCCO)cc1`, `COCCOC(=O)N1C(=O)[C@@]2(c3cc(C#CC4(O)CCCCCC4)ccc31)[C@H](c1ccc(OCCO)cc1)N1[C@H](c3ccccc3)[C@H](c3ccccc3)OC(=O)[C@H]1[C@@H]2C(=O)N1CCN(c2ncccn2)CC1` is lower in composite z-score: 1.35 for the first, 0.458 for the second.

Going from `COc1cc(Br)cc(C(O)C2C=CC3C(=O)N(C)C(=O)C3N2N2CCCCC2)c1OC` (centres undefined) to `C=C(C)[C@@H]1CC=C(C(O)C2C=CC3C(=O)N(C)C(=O)C3N2Nc2ccccc2)CC1` (some centres undefined), the composite z-score rises from -0.0965 to 1.18.

Going from `CC(C)c1ccc(NN2C(C(O)c3ccc(B(O)O)cc3)C=CC3C(=O)N(c4ccccc4)C(=O)C32)cc1` (centres undefined) to `CC(C)C(O)C1C=CC2C(=O)N(c3ccccc3)C(=O)C2N1Nc1ccc([N+](=O)[O-])cc1` (centres undefined), the composite z-score rises from 0.783 to 1.01.

First: C=CCNC(=O)[C@@H]1[C@H]2C(=O)O[C@H](c3ccccc3)[C@H](c3ccccc3)N2[C@H](c2ccccc2OCCO)[C@@]12C(=O)N(C(=O)OCCOC)c1ccccc12
Second: COCCOC(=O)N1C(=O)[C@@]2(c3cc(C#CCNC(N)=O)ccc31)[C@H](C(=O)Nc1nc3ccccc3s1)[C@H]1C(=O)O[C@H](c3ccccc3)[C@H](c3ccccc3)N1[C@@H]2c1ccc(OCCO)cc1
The composite z-score of the first is lower: 0.478 for the first, 0.677 for the second.

Going from `COC(=O)[C@@]1(Cc2ccc(OC)cc2)[C@@H]2C(=CC(=O)[C@H]2CC(=O)C(=O)N2CCCC2)CN1C(=O)c1ccccc1` to `COC(=O)[C@@]1(Cc2ccc(F)cc2)[C@H]2c3cc(C(=O)N4CCCC4)n(Cc4ccc(S(C)(=O)=O)cc4)c3C[C@H]2CN1C(=O)c1ccccc1`, the composite z-score rises from 0.357 to 0.616.

Going from `COC(=O)[C@@]1(Cc2ccc(OC)cc2)[C@H]2c3cc(C(=O)N(C)C)n(Cc4ccc(S(C)(=O)=O)cc4)c3C[C@H]2CN1C(=O)c1ccccc1` to `COc1ccc([Si](C)(C)[C@H]2[C@H](CCO)O[C@@]3(C(=O)N(Cc4ccc(N(C=O)c5ccccc5)cc4)c4ccccc43)[C@@H]2C)cc1`, the composite z-score falls from 1.23 to 0.655.

First: COc1ccc(C#Cc2ccc3c(c2)[C@]2(C(=O)N3)[C@H](C(=O)Nc3nc4ccccc4s3)[C@H]3C(=O)O[C@H](c4ccccc4)[C@H](c4ccccc4)N3[C@@H]2c2ccc(O)cc2)cc1
Second: COc1ccc(C#Cc2ccc3c(c2)[C@]2(C(=O)N3)[C@H](c3ccccc3OCCO)N3[C@H](c4ccccc4)[C@H](c4ccccc4)OC(=O)[C@H]3[C@@H]2C(=O)Nc2nc3ccccc3s2)cc1
The composite z-score of the first is higher: 1.18 for the first, 0.828 for the second.

Going from `OCCCC1=CC(c2cccs2)N(Cc2cc3c(cc2Br)OCO3)CC1` (centres undefined) to `CCN(CC)c1ccc(N2CC=CC34O[C@@H]5C=CCCOC(=O)C5[C@H]3C(=O)N(CCCCCCO)[C@@H]4C2=O)cc1` (some centres undefined), the composite z-score falls from 0.929 to 0.623.

First: CCCCCN1CC=CC23O[C@@H]4/C=C\CCC(C)OC(=O)C4[C@H]2C(=O)N(C(C)CO)[C@@H]3C1=O (some centres undefined)
Second: CC(C)=CCCC(C)=CC(O)C1C=CC2C(=O)N(C)C(=O)C2N1Nc1ccccc1 (centres undefined)
The composite z-score of the first is lower: -0.721 for the first, 1.22 for the second.

First: CC(C)OC(=O)C=C1C[C@@H](c2ccccn2)O[C@@H](c2ccccn2)O1
Second: CC(C)NC(=O)[C@@H]1c2ccccc2C(=O)N(C2Cc3ccccc3C2)[C@H]1c1ccc(CO)cc1
The composite z-score of the first is lower: 0.372 for the first, 0.664 for the second.

Going from `C=CCOC(=O)[C@H]1[C@@H]2C(=O)O[C@@H](c3ccccc3)[C@@H](c3ccccc3)N2[C@@H](c2ccc(OCCOC(=O)[C@@H]3C[C@@H]4C(=O)N[C@@H](CCCCNC(C)=O)C(=O)N4[C@@H]3c3ccc(O)cc3)cc2)[C@]12C(=O)Nc1ccccc12` to `C=CCOC(=O)[C@H]1[C@@H]2C(=O)O[C@@H](c3ccccc3)[C@@H](c3ccccc3)N2[C@@H](c2ccc(OCCOC(=O)[C@H]3C[C@H]4C(=O)N[C@@H](CCCCNC(C)=O)C(=O)N4[C@H]3c3ccc(O)cc3)cc2)[C@]12C(=O)Nc1ccc(I)cc12`, the composite z-score falls from 0.8 to 0.105.

First: Cc1nc2cc(Br)ccc2c(=O)o1
Second: C=C[C@@H](COC(=O)OC(C)(C)C)N(Cc1ccc(OC)cc1)S(=O)(=O)c1ccc(Br)cc1
The composite z-score of the first is higher: 0.536 for the first, 0.285 for the second.

First: COCCOC(=O)N1C(=O)[C@@]2(c3cc(C#Cc4ccc(OC)cc4)ccc31)[C@H](c1ccc(OCCO)cc1)N1[C@H](c3ccccc3)[C@H](c3ccccc3)OC(=O)[C@H]1[C@@H]2C(=O)N1CCN(c2ncccn2)CC1
Second: COC(=O)C(CC#Cc1ccc2c(c1)[C@]1(C(=O)N2)[C@H](c2ccc(OCCO)cc2)N2[C@H](c3ccccc3)[C@H](c3ccccc3)OC(=O)[C@H]2[C@@H]1C(=O)Nc1nc2ccccc2s1)C(=O)OC
The composite z-score of the first is lower: -0.0073 for the first, 0.638 for the second.

First: CCCC[C@@H]1C[C@H]1[C@@H](NC(=O)C(C)(C)C)c1ccc(C(F)(F)F)cc1
Second: COC(=O)[C@@]1(CCS(=O)(=O)c2ccccc2)N=C(c2ccc(OCCCO)cc2)O[C@H]1c1ccccc1CN=[N+]=[N-]
The composite z-score of the first is lower: -0.372 for the first, 1.01 for the second.

First: O=C1c2ccccc2[C@](Cc2ccccc2I)(C(=O)NCCN2CCOCC2)[C@H](c2ccc(CO)cc2)N1C1CCCCC1
Second: [N-]=[N+]=NCc1ccccc1C[C@]1(C(=O)N2CCCCC2)N=C(c2ccc(OCCCO)cc2)O[C@H]1c1ccccc1N=[N+]=[N-]
The composite z-score of the first is higher: 1.16 for the first, 1 for the second.

With `CCOC(=O)C[C@H]1[C@H](OC(=O)c2ccc(C(=O)c3ccccc3)cc2)[C@@H](NC(=O)CC(C)C)c2cc(OCCCO)ccc2N1C(=O)c1ccc2ccccc2n1` the composite z-score was 0.61.

— PubChem BioAssay
